A selection: hits, their analogues and other compounds. The true share with any hit is near 3.5%.
TEAD-YAP inh = TEAD-YAP interaction inhibition; AID 1259422; HEK-TIYL cells, TEAD-Gal4/YAP UAS-luciferase luminescence; 640,000 compounds, 1.4% hits; inhibition, % at 9.12 µM; in the data active = inhibition above about 32%;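 note: 0% = median of test compound wells and 100% = reference inhibitor wells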
MITF primary = human MITF inhibition, primary screen; O75030; AlphaScreen MITF homodimerization, bead proximity signal; inhibition, % at 2.6 µM; 650,000 compounds, 0.91% hits; AID 1259374; in the data active = inhibition above about 50%;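 note: 0% = vehicle wells with protein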
FBW7 activator = activators of human E3 ligase FBW7; AlphaScreen FBW7–phospho-cyclin E peptide binding, activator screen; normalized activity (activation), % at 26.1 µM; 650,000 compounds, 0.13% hits; AID 1259310; in the data active = normalized activity above about 1.9%;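 note: purified mutant Fbw7 with reduced substrate affinity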
GPR151 activ = activators of human GPR151; Q8TDV0; PathHunter beta-arrestin GPR151 cells, luminescence; activation, % at 11.2 µM; 650,000 compounds, 1% hits; AID 1508602; in the data active = activation above about 4.9%;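 note: 0% = median of compound wells and 100% = cells with positive control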
* = called active by the depositor.

SMILES	TEAD-YAP inh	MITF primary	FBW7 activator	GPR151 activ
CC(C)C(=O)NC(c1cccc([N+](=O)[O-])c1)c1ccc2cccnc2c1O (centres undefined)	73.4*	54.0*	-1.9	0.9
Fc1cc(-c2ccnc(Nc3ccc(-c4ncn[nH]4)cc3)n2)cc(N2CCOCC2)c1	73.6*	1.4	0.5	2.4
C=CCn1c(SCC(=O)Nc2nc(C)cs2)nnc1-c1ccccc1Cl	9.2	-9.9	-0.2	-0.4
CC(=O)Nc1ccc(N(C)C(C)=O)cc1	1.2	6.5	0.0	0.0
CC12COC3(C(=O)Nc4ccccc4)CC1CCC32C (centres undefined)	0.1	7.9	0.0	-1.3
COc1cccc(OC)c1C(=O)Nc1nc2c(s1)CCCC2	-32.6	8.8	0.5	1.0
O=C(NCCCN1CCc2ccccc2C1)Nc1ccc(Br)cc1	-14.6	-9.7	3.1*	-0.5
COc1ccc(C)cc1NC(=O)CCSCCC(=O)Nc1cc(C)ccc1OC	32.5*	0.7	-0.3	1.0
O=C(c1ccn(-c2ccnc(Nc3ccc(N4CCOCC4)cc3)c2)n1)N1CCC(O)CC1	60.3*	-2.1	0.1	0.1
CC(=O)c1ccc(NC(=O)C(C)Sc2ccc(Cl)cc2)cc1 (centres undefined)	0.7	3.7	0.9	-0.9
N=c1sccn1CC(=O)c1ccc2c(c1)OCCO2	34.8*	-13.1	-0.1	-7.0
Cc1ccccc1-n1c(O)c(/C=C2\C=CC=N2)c(=O)[nH]c1=O	57.0*	9.4	0.2	-2.1
Brc1cc2c(cc1Br)OCCOCCOCCOCCO2	-6.4	9.0	0.0	0.0
CN(C)c1ccc(/C=N\NC(=O)CN2CCN(Cc3ccccc3)CC2)cc1	4.6	-4.3	0.2	0.6
CCOC(=O)C1=C(N)OC2=C(C(=O)CCC2)C1c1ccc(CC)s1 (centres undefined)	-11.5	5.8	0.0	0.1
